Test [1] concerns the target Tyrosine-protein kinase receptor UFO (Homo sapiens) (UniProt P30530). The conditions noted are these: at 1 µM.
Test [2] deals with Tyrosine-protein kinase Blk (Homo sapiens) (UniProt P51451). As to conditions: at 0.1 µM.
Test [3] has the same target. As to conditions: at 1 µM.
Test [4] deals with T1, Cytoplasmic tyrosine-protein kinase BMX (Homo sapiens) (UniProt P51813).
T1 sequence (whole entry): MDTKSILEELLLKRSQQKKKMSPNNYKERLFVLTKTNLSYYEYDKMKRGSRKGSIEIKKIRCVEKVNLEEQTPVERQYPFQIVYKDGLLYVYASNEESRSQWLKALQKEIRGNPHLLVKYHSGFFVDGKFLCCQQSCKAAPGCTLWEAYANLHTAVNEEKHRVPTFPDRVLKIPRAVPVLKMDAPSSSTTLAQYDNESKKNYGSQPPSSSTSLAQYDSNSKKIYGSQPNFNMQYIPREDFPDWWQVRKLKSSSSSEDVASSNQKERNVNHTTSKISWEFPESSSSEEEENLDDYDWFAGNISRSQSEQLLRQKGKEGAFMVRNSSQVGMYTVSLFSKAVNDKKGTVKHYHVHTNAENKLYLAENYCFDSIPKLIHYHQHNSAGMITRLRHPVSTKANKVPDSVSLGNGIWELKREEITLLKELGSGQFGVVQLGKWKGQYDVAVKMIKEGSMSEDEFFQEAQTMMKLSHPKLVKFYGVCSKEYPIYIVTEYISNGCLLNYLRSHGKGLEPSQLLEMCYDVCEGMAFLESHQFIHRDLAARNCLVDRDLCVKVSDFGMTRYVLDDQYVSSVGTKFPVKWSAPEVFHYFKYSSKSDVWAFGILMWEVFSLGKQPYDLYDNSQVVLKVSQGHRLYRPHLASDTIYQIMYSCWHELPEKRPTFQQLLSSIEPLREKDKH
As to conditions: at 0.1 µM.

Test [5] has as its target T1, Cytoplasmic tyrosine-protein kinase BMX (Homo sapiens). As to conditions: at 1 µM.
In test [6] the target is Protein-tyrosine kinase 6 (Homo sapiens) (UniProt Q13882). The conditions noted are these: at 0.1 µM.
Test [7] shares this target. As to conditions: at 1 µM.
Test [8] deals with Tyrosine-protein kinase BTK (Homo sapiens) (UniProt Q06187). The conditions noted are these: at 0.1 µM.
The target is the same in test [9]. As to conditions: at 1 µM.
Test [10] has as its target Tyrosine-protein kinase CSK (Homo sapiens) (UniProt P41240). The conditions noted are these: at 0.1 µM.
Test [11] shares this target. As to conditions: at 1 µM.
Test [12] concerns the target T2, Discoidin domain-containing receptor 2 (Homo sapiens) (UniProt Q16832).
T2 sequence (whole entry): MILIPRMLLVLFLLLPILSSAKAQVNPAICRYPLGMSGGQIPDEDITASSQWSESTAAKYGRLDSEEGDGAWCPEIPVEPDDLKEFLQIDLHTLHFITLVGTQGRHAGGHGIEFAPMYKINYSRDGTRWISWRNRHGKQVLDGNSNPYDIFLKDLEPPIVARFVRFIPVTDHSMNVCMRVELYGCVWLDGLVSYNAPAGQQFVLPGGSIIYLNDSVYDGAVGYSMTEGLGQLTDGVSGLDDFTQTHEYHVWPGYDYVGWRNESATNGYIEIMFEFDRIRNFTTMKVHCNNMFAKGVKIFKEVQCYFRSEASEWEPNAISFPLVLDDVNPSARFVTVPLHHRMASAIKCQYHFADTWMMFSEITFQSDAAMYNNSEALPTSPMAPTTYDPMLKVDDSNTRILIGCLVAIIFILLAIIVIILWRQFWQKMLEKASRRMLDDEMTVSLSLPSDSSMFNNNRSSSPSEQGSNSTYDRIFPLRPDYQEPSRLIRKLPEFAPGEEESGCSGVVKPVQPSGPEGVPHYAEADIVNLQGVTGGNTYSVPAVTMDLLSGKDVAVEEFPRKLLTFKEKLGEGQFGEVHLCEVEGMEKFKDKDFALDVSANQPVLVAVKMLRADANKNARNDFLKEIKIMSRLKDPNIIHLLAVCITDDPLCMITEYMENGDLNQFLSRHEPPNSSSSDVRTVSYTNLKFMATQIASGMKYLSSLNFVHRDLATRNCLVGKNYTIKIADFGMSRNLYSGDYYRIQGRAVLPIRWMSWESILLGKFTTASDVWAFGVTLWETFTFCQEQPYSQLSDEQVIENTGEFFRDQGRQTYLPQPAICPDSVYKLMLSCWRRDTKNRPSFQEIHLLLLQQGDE
The conditions noted are these: at 0.1 µM.

Test [13] concerns the target T2, Discoidin domain-containing receptor 2 (Homo sapiens). The conditions noted are these: at 1 µM.
Test [14] concerns the target Epidermal growth factor receptor (Homo sapiens) (UniProt P00533). The conditions noted are these: at 0.1 µM.
The target is the same in test [15]. As to conditions: at 1 µM.
Test [16] deals with Epidermal growth factor receptor (Homo sapiens), P00533 [L858R]. As to conditions: at 0.1 µM.
For test [17] the test system is unchanged. The conditions noted are these: at 1 µM.
Test [18] deals with Epidermal growth factor receptor (Homo sapiens), P00533 [L861Q]. As to conditions: at 0.1 µM.
Test [19] has the same test system. As to conditions: at 1 µM.
The subject of test [20] is Epidermal growth factor receptor (Homo sapiens), P00533 [T790M]. As to conditions: at 0.1 µM.

Results on 7 molecules are retold here after ChEMBL document CHEMBL1961873, “Compounds: GSK PKIS; Assays: Nanosyn kinase panel” (2012).

Each structure is given as a SMILES string.

Chain of Epidermal growth factor receptor (Homo sapiens), P00533 [L861Q] (P00533 whole entry L861Q): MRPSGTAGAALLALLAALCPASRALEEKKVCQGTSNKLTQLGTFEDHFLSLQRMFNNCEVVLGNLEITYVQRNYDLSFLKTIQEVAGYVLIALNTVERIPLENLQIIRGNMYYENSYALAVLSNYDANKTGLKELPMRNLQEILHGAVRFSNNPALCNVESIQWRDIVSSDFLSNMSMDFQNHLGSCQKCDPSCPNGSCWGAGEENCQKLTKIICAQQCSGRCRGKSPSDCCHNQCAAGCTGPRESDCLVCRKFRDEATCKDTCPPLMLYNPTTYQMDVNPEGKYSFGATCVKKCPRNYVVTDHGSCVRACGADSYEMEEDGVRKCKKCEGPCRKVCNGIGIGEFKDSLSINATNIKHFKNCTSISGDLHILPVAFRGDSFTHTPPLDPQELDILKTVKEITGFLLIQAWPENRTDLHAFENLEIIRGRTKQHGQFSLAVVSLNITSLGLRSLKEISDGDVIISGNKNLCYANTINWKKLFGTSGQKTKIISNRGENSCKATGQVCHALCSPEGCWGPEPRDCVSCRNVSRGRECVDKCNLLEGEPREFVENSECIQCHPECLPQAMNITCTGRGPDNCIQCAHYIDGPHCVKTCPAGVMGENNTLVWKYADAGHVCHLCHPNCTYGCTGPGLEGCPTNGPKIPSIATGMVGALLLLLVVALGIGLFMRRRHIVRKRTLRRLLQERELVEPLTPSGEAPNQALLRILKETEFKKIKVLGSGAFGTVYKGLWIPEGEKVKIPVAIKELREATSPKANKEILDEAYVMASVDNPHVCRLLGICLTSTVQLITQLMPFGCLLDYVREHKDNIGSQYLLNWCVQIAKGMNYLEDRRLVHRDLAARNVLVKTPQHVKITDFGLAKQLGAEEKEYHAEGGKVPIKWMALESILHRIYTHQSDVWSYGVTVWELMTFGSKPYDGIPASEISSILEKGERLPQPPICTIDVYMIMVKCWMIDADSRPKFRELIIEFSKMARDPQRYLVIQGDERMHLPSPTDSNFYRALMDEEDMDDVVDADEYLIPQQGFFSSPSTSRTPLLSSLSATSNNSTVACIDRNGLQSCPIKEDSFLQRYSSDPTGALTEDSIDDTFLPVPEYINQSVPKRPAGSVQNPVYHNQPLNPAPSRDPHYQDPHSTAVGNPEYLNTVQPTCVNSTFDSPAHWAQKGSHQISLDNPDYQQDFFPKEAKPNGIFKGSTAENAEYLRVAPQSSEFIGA
Chain of Tyrosine-protein kinase CSK (Homo sapiens) (P41240 2-450 limits assumed): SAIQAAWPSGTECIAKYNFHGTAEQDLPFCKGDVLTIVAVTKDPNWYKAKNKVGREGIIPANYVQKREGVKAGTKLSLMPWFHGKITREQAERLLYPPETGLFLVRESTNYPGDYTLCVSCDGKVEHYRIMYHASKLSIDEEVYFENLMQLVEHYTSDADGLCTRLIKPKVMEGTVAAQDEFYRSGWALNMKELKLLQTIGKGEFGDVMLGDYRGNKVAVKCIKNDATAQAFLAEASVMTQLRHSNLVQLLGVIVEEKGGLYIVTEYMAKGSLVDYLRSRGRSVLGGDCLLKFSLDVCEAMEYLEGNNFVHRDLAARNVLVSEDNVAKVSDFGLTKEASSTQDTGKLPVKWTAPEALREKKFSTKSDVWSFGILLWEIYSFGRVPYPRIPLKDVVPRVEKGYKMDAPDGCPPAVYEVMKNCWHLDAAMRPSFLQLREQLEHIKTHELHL
Chain of Tyrosine-protein kinase receptor UFO (Homo sapiens) (P30530 whole entry): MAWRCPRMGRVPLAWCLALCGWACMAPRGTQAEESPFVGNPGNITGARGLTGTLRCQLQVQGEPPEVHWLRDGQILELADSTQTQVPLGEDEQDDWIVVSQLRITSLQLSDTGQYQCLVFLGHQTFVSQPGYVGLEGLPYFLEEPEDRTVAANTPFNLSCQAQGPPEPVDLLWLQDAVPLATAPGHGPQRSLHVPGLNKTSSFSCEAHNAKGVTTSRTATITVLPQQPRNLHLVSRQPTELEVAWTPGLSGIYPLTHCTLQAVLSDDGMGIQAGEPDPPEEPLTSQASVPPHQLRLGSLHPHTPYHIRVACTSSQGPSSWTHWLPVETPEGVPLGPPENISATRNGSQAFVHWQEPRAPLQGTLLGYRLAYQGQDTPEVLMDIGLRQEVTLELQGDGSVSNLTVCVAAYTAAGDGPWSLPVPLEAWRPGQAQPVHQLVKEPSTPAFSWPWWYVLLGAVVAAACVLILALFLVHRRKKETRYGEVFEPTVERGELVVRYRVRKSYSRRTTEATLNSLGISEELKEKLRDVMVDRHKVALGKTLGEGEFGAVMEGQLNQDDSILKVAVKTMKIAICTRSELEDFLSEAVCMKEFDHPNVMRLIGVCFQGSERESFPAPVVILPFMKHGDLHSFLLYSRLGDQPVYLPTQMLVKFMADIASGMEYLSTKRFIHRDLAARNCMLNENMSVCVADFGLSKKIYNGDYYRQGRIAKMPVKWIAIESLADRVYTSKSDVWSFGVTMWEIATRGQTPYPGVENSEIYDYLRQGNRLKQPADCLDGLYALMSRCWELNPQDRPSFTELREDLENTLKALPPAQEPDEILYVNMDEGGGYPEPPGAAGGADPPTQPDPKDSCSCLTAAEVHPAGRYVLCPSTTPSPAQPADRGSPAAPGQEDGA
Chain of Tyrosine-protein kinase BTK (Homo sapiens) (Q06187 whole entry): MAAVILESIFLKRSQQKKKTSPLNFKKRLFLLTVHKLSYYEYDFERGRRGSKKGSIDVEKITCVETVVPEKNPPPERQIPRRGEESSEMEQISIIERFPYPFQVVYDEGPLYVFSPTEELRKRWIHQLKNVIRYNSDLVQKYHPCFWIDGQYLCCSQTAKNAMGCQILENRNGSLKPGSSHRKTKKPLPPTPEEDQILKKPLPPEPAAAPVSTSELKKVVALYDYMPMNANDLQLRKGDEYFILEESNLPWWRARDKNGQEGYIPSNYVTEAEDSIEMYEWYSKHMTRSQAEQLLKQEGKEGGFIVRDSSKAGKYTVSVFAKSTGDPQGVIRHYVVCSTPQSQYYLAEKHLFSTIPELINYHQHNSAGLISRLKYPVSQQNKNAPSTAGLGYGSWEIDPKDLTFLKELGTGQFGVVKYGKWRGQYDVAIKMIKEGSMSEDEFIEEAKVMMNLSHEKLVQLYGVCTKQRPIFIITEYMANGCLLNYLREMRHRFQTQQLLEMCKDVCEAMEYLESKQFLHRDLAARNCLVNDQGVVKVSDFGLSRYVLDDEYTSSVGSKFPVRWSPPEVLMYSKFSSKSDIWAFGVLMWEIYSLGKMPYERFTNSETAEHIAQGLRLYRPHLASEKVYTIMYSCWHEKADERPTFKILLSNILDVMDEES
Chain of Protein-tyrosine kinase 6 (Homo sapiens) (Q13882 whole entry, looked up): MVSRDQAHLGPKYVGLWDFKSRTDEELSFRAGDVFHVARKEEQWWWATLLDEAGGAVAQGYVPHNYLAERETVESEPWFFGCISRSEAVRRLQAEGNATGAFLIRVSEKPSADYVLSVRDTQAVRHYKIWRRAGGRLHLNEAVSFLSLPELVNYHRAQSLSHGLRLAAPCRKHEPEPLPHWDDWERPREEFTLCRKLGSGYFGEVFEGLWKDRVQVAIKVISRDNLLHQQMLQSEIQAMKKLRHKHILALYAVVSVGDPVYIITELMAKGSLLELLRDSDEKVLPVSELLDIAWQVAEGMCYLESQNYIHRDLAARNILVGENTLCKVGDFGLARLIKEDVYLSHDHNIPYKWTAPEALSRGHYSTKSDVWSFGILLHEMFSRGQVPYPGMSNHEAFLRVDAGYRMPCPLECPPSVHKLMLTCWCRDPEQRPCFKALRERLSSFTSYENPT
Chain of Epidermal growth factor receptor (Homo sapiens), P00533 [T790M] (P00533 whole entry T790M): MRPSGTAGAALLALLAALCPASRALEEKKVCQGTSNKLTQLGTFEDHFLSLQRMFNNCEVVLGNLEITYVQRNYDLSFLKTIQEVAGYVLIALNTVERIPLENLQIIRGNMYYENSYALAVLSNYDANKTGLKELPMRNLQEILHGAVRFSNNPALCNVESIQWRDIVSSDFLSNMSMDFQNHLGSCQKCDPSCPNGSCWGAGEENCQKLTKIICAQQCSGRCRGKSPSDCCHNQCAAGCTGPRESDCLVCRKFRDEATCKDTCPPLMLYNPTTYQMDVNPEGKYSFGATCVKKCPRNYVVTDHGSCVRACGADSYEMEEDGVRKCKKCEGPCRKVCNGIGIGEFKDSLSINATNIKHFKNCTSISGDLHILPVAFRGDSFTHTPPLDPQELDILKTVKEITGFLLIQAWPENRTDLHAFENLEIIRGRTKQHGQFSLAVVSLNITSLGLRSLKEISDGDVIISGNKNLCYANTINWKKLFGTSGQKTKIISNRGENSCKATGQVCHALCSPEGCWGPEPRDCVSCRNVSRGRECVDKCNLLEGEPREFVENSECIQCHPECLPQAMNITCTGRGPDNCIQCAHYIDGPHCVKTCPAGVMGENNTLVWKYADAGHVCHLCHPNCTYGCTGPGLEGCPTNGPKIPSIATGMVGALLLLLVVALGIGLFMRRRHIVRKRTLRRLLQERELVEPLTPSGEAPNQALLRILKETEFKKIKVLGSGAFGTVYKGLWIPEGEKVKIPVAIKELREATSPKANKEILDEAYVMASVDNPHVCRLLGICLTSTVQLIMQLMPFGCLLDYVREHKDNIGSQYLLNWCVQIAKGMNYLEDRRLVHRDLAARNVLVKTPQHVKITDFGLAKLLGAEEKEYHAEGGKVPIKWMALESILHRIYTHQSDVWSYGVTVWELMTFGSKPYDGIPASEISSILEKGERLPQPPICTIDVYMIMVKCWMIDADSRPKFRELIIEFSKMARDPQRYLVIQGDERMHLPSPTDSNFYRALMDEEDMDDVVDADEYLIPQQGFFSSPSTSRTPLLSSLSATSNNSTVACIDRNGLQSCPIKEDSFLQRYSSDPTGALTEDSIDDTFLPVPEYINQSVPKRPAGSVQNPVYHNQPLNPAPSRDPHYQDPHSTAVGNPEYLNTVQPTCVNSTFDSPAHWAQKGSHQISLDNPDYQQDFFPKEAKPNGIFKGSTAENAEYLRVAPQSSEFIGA

A word on the inhibition: it is the relative decrease from the control value, in per cent. For the molecule `Nc1nonc1-c1nc2cnccc2n1C1CCCCC1`, the inhibition in test [1] is 4.86%; in [2], -1.07%; in test [3], 0.24%; in test [4] it was 1.92%; in test [5], -1.58%; in [6], -5.22%. Further, the inhibition in test [7] was -3%; in test [8], -0.64%; in test [9] it was -0.36%; in test [10], -1.78%; in test [11], -6.81%; in [12], 0.11%. For the same molecule, the inhibition in test [13] is 1.77%; in [14] it was 1.9%; in test [15] it was 7.55%; in test [16], 0.62%; in test [17], 0.1%; in test [18], -0.81%. In addition, the results for the inhibition in test [19] and in [20] were -3.23% and -2.97%, respectively.
Regarding `NS(=O)(=O)c1ccc(-c2ccc3c(NC(=O)C4CC4)n[nH]c3c2)cc1`, the inhibition in [1] was -2.63%; in [2] it was 1.89%; in [3], 6.01%; in [4], 4.98%; in [5] it was 3.87%; in [6], 0.27%. For the same molecule, the inhibition in test [7] is 1.67%; in test [8] it was 1.8%; in test [9] it was 1.47%; in test [10] it was 6.64%; in test [11] it was 2.04%; in [12], 0.39%. The inhibition was 1.56% in test [13]; 1.61% in test [14]; 5.25% in test [15]; 0.79% in test [16]; 1.74% in test [17]; 2.23% in [18]. For the same molecule, the inhibition in test [19] is -1.61%; in test [20] it was 0.83%.
With `CCn1c(-c2nonc2N)nc2c(C#CC(C)(C)O)nc(O[C@@H](CN)c3ccccc3)cc21`, the inhibition is 8.92% in test [1]; -0.06% in test [2]; 10.1% in test [3]; 2.29% in [4]; -1.16% in test [5]; -1.39% in [6]. Further, the inhibition in test [7] is -2.85%; in test [8], -2.57%; in [9], -0.15%; in [10] it was -5%; in test [11], -5.08%; in test [12] it was -0.22%. Moreover, the inhibition in test [13] is 0.1%; in test [14], 1.88%; in [15], 7.41%; in [16], -1.92%; in test [17], 4%; in test [18], -0.6%. Also, the inhibition in test [19] was -1.72%; in test [20] it was -1.47%.
With `COc1cccc(-n2ncc3c(N/N=C/c4ccncc4)ncnc32)c1`, the inhibition in [1] turned out to be 6.36%; in test [2], 13.3%; in test [3], 63.6%; in test [4], 12.2%; in test [5], 46.6%; in test [6], 6.09%. The inhibition in test [7] is 23.1%; in [8], -0.08%; in test [9], 2.16%; in test [10], 5.5%; in test [11], 16.8%; in test [12] it was 2.12%. In addition, the inhibition in [13] was determined as 9.37%; in [14], 3.52%; in test [15] it was 28.8%; in test [16], 20.7%; in [17], 73.3%; in [18], 7.71%. The inhibition in test [19] turned out to be 35.5%; in test [20], 2.99%.
For the molecule `NS(=O)(=O)c1ccc(N/C=C2\C(=O)Nc3ccc4ncsc4c32)cc1`, the inhibition in [1] came out at 24.7%; in [2], 5.86%; in test [3] it was 36.7%; in [4], 3.85%; in test [5], 6.44%; in test [6], 2.1%. Further, the inhibition was 4.82% in [7]; -2.5% in test [8]; 0.29% in [9]; 1.61% in test [10]; 3.86% in test [11]; 1.19% in test [12]. Further, the inhibition in test [13] came out at 3.5%; in [14], 2.49%; in [15] it was 5.22%; in [16] it was 4.28%; in [17], 5.3%; in test [18], 2.44%. The values for the inhibition in [19] and in test [20] were 3.42% and 0.93%, respectively.
As to `COc1cc2c(cc1Nc1nc(Nc3ccsc3C(N)=O)c3cc[nH]c3n1)N(C(=O)CN(C)C)CCC2`, the inhibition came to 66.8% in test [1]; 7.36% in [2]; 10.6% in test [3]; 0.79% in test [4]; 1.32% in test [5]; 0.16% in test [6]. Also, the inhibition is 3.39% in [7]; 0.44% in test [8]; 1% in test [9]; -7.26% in test [10]; -4.71% in test [11]; 2.81% in test [12]. The inhibition came out at 5.59% in [13]; 0.26% in [16]; 20.5% in test [17]; 0.9% in test [18]; 8.73% in test [19]; 8.68% in test [20].
With `Fc1ccc(-c2ncn(C3CCNCC3)c2-c2ccnc(Oc3ccccc3)n2)cc1`, the inhibition in test [1] was -3.54%; in test [2] it was -3.23%; in test [3], -0.29%; in test [4] it was 0.89%; in test [5], 2.13%; in test [6], 2.9%. Moreover, the inhibition in [7] is 3.59%; in test [8] it was -4.26%; in test [9], -4.63%; in test [10], 1.9%; in test [11], 3.34%; in test [12], 1.18%. In addition, the inhibition came to 1.96% in [13]; 8.94% in test [14]; 11.7% in [15]; 3.24% in test [16]; 12.9% in [17]; 3.69% in test [18]. In addition, the inhibition in test [19] was determined as 6.82%; in test [20], 0.12%.
